# Data from PubChem BioAssay (NCI).
# Compounds without any hit were thinned out: in the full panel of roughly 83,000, 20% have a hit.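 A percent growth of 40 corresponds to 60% growth inhibition; 0 means no net growth; -100 means all cells died. Active threshold: below 10.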 A number with no mark means an inactive call. Active and inactive are the calls of the source.
# Tested on: MOLT-4 leukemia
# Assay: NCI-60 one-dose screen, 48 h (100 = growth as untreated, 0 = no growth, -100 = all killed)
# Conditions: 10 µM unless noted
row,SMILES,growth
1,N=C(N)c1ccc(-c2ccc(-c3ccco3)o2)cc1F,0.311% (active)
2,CCOC(=O)Cn1c(-c2nonc2NC(=O)c2ccccc2F)nc2ccccc21,25%
3,CC(C)OC1OC(OC(C)C)C(OC(C)C)OC1OC(C)C (centres undefined),80.2%
4,Cc1nn(-c2ccccc2)c2nc3c(nc12)C1=NCCN1C(c1ccc(Cl)cc1)N3 (centres undefined),47.3%
5,COc1ccc(-c2ccc(-c3ccc(C(=N)N)s3)s2)cc1,-56.2% (active)
6,N=C(N)c1ccc(-c2ccc(-c3cccs3)s2)cc1F,-55.5% (active)
7,CCCCCCCCCCCCCCCC1=NCCN1,-27.3% (active)
8,CCS(=O)(=O)Nc1cccc(Nc2c3cccc(C)c3nc3c(C)cccc23)c1OC,-12.8% (active)
9,N/C(=N\O)c1ncc(-c2ccc(C(F)(F)F)cc2)c(NC2CCCCCC2)n1,-61.3% [100 µM] (active)
10,N/N=C(\C(=N\N)c1ccccc1)c1ccccc1,81.2%
11,COc1cc(/C=C/c2cc(/C=C/c3ccc(O)c(OC)c3)n(C(=O)Nc3ccc(F)c(Cl)c3)n2)ccc1O,-17.7% (active)
12,Cc1cc(Nc2c3ccccc3nc3ccccc23)ccc1NS(C)(=O)=O,2.33% (active)
13,O=C(CC(=O)c1ccccc1F)Nc1ccc([N+](=O)[O-])cc1,93.3%
14,COc1cc2ccc(C(C)=O)cc2cc1OC,127%
15,Cc1ccccc1Nc1n[nH]c(Cc2ccccc2)n1,70.2%
16,CNC1=C([N+](=O)[O-])C(c2ccccc2O)C(C#N)=C(c2cccs2)O1 (centres undefined),88.6%
17,CCN(C(=O)CCl)C(C)(C)C(SSSC(c1ccc(Cl)cc1)C(C)(C)N(CC)C(=O)CCl)c1ccc(Cl)cc1 (centres undefined),36.9%
18,COc1cc2c(cc1OC)-c1cc(OC)c(OC)cc1C(CN(C)C)C2 (centres undefined),103% [100 µM]

row,SMILES,growth
1,CCCCOC(=O)c1cc(O)c(O)c(O)c1,30.7%
2,FC(F)(F)c1cc(-c2nnc3n2N=C(Cl)CS3)cc(C(F)(F)F)c1,-17.6% (active)
3,COc1cc2ncnc(Nc3ccc(S(=O)(=O)Nc4cc(C)on4)cc3)c2cc1OCCCN1CCN(c2ccc([N+](=O)[O-])cc2)CC1,111%
4,COc1ccc(/C=N/NC(N)=S)c(OC)n1,90.8%
5,O=C1c2cccc3cccc(c23)C(=O)N1CCCCCCCCCCN1C(=O)c2cccc3cccc(c23)C1=O,107%
6,O=C1OC(/C=C/c2ccccc2)=NC/1=C/c1ccccc1[N+](=O)[O-],91.1%
7,C=C(c1ccc(C(=O)NCCCn2ccnc2)cc1)c1cc2c(cc1C)C(C)(C)CCC2(C)C,11.1%
8,O=[N+]([O-])c1ccc(Sc2nc(Cl)nc(NC3CCCC3)n2)cc1,-30.1% [100 µM] (active)
9,O=C(NCCN1CCCCC1)n1cc(-c2ccncc2)c(-c2ccc(Cl)c(O)c2)n1,88.2%
10,CC(C)(C)c1cc(C[P+](c2ccccc2)(c2ccccc2)c2ccccc2)cc(C(C)(C)C)c1O,-7.18% (active)
11,N#Cc1ccc(-c2ccc(-c3cccs3)o2)cc1F,66.3%
12,Cc1cccc2nc3ccccc3c(Nc3ccc(NS(C)(=O)=O)cc3)c12,-0.487% (active)
13,COc1cc(OC)cc(-c2ccc(-c3ccc(C(=N)N)s3)s2)c1,-71.2% (active)
14,C=C1C(=O)O[C@H]2[C@H]1CC/C(COC(=O)NCc1[nH]nc3ccccc13)=C\CC[C@@]1(C)O[C@@H]21,-12.7% (active)
15,COC(=O)[C@H](Cc1cn(C)cn1)NC(=O)[C@H](CC(C)C)NC(=O)Nc1cc(C(F)(F)F)cc(C(F)(F)F)c1,-57.2% [100 µM] (active)
16,CCOC(=O)c1cc(C(=O)OCC)c(C)nc1C,90.8%
17,COC(=O)[C@@H](Cc1c[nH]c2ccccc12)NC(=O)/C=C/c1ccccc1,24.1%
18,CCOC(=O)C(CCCCC(NC(C)=O)(C(=O)OCC)C(=O)OCC)(NC(C)=O)C(=O)OCC,109%

# Tested on: SR leukemia
# Assay: as above
# Conditions: 10 µM unless noted
row,SMILES,growth
1,N=C(N)c1ccc(-c2ccc(-c3ccco3)o2)cc1F,-9.28% (active)
2,CCOC(=O)Cn1c(-c2nonc2NC(=O)c2ccccc2F)nc2ccccc21,10.8%
3,CC(C)OC1OC(OC(C)C)C(OC(C)C)OC1OC(C)C (centres undefined),100%
4,Cc1nn(-c2ccccc2)c2nc3c(nc12)C1=NCCN1C(c1ccc(Cl)cc1)N3 (centres undefined),6.3% (active)
5,COc1ccc(-c2ccc(-c3ccc(C(=N)N)s3)s2)cc1,-40.6% (active)
6,N=C(N)c1ccc(-c2ccc(-c3cccs3)s2)cc1F,-23.8% (active)
7,CCCCCCCCCCCCCCCC1=NCCN1,-44.9% (active)
8,CCS(=O)(=O)Nc1cccc(Nc2c3cccc(C)c3nc3c(C)cccc23)c1OC,5.24% (active)
9,N/C(=N\O)c1ncc(-c2ccc(C(F)(F)F)cc2)c(NC2CCCCCC2)n1,-48.8% [100 µM] (active)
10,N/N=C(\C(=N\N)c1ccccc1)c1ccccc1,77.2%
11,COc1cc(/C=C/c2cc(/C=C/c3ccc(O)c(OC)c3)n(C(=O)Nc3ccc(F)c(Cl)c3)n2)ccc1O,1.44% (active)
12,Cc1cc(Nc2c3ccccc3nc3ccccc23)ccc1NS(C)(=O)=O,-6.9% (active)
13,O=C(CC(=O)c1ccccc1F)Nc1ccc([N+](=O)[O-])cc1,77.7%
14,Cc1ccccc1Nc1n[nH]c(Cc2ccccc2)n1,99.7%
15,CNC1=C([N+](=O)[O-])C(c2ccccc2O)C(C#N)=C(c2cccs2)O1 (centres undefined),48.6%
16,CCN(C(=O)CCl)C(C)(C)C(SSSC(c1ccc(Cl)cc1)C(C)(C)N(CC)C(=O)CCl)c1ccc(Cl)cc1 (centres undefined),17.6%
17,COc1cc2c(cc1OC)-c1cc(OC)c(OC)cc1C(CN(C)C)C2 (centres undefined),53.9% [100 µM]

row,SMILES,growth
1,CCCCOC(=O)c1cc(O)c(O)c(O)c1,44.5%
2,COc1cc2ncnc(Nc3ccc(S(=O)(=O)Nc4cc(C)on4)cc3)c2cc1OCCCN1CCN(c2ccc([N+](=O)[O-])cc2)CC1,114%
3,COc1ccc(/C=N/NC(N)=S)c(OC)n1,88.3%
4,O=C1OC(/C=C/c2ccccc2)=NC/1=C/c1ccccc1[N+](=O)[O-],90.8%
5,C=C(c1ccc(C(=O)NCCCn2ccnc2)cc1)c1cc2c(cc1C)C(C)(C)CCC2(C)C,-27.2% (active)
6,O=[N+]([O-])c1ccc(Sc2nc(Cl)nc(NC3CCCC3)n2)cc1,-28.3% [100 µM] (active)
7,O=C(NCCN1CCCCC1)n1cc(-c2ccncc2)c(-c2ccc(Cl)c(O)c2)n1,70.9%
8,CC(C)(C)c1cc(C[P+](c2ccccc2)(c2ccccc2)c2ccccc2)cc(C(C)(C)C)c1O,-22.3% (active)
9,N#Cc1ccc(-c2ccc(-c3cccs3)o2)cc1F,85%
10,Cc1cccc2nc3ccccc3c(Nc3ccc(NS(C)(=O)=O)cc3)c12,-3.06% (active)
11,COc1cc(OC)cc(-c2ccc(-c3ccc(C(=N)N)s3)s2)c1,-47.3% (active)
12,C=C1C(=O)O[C@H]2[C@H]1CC/C(COC(=O)NCc1[nH]nc3ccccc13)=C\CC[C@@]1(C)O[C@@H]21,4.38% (active)
13,COC(=O)[C@H](Cc1cn(C)cn1)NC(=O)[C@H](CC(C)C)NC(=O)Nc1cc(C(F)(F)F)cc(C(F)(F)F)c1,-46.5% [100 µM] (active)
14,CCOC(=O)c1cc(C(=O)OCC)c(C)nc1C,87.9%
15,COC(=O)[C@@H](Cc1c[nH]c2ccccc12)NC(=O)/C=C/c1ccccc1,18.4%
16,CCOC(=O)C(CCCCC(NC(C)=O)(C(=O)OCC)C(=O)OCC)(NC(C)=O)C(=O)OCC,99.8%
